GRIN3A LBD mod: modulators (binders) of human NR3A ligand-binding domain; NR3A LBD differential scanning fluorimetry, Tm shift; 0% = protein alone, 100% = glycine-bound protein; Tm shift relative to glycine control, % at 25 µM; actives 2.5% (n = 340,000);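 active means melting temperature shift of at least 10% of the positive control shift, at one fixed dose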
rCAG RNA binder: binds r(CAG) RNA repeats; r(CAG) RNA repeat, TO-PRO-1 dye displacement fluorescence; inhibition, % at 3 µM; actives 1.3% (n = 370,000);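 active means inhibition above the plate cutoff, the mean of all test compounds on that plate plus 3 SD, cut at about 35% in these data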;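 further: 0% = DMSO alone and 100% = 100 µM mitoxantrone as full dye displacement; higher means more dye released from RNA so lower well fluorescence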
ADAM17 inh: inhibits human ADAM17; inhibition, % at 6.95 µM; AID 720648; P78536; recombinant ADAM17, EDANS/DABCYL FRET peptide cleavage; actives 0.83% (n = 370,000);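 active means inhibition above the mean of compounds lying between control limits plus 3 SD, set per campaign, cut at about 8.5% in these data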;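 further: 0% = DMSO-only wells as the low control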
Target sequence (P78536 215-824 limits assumed): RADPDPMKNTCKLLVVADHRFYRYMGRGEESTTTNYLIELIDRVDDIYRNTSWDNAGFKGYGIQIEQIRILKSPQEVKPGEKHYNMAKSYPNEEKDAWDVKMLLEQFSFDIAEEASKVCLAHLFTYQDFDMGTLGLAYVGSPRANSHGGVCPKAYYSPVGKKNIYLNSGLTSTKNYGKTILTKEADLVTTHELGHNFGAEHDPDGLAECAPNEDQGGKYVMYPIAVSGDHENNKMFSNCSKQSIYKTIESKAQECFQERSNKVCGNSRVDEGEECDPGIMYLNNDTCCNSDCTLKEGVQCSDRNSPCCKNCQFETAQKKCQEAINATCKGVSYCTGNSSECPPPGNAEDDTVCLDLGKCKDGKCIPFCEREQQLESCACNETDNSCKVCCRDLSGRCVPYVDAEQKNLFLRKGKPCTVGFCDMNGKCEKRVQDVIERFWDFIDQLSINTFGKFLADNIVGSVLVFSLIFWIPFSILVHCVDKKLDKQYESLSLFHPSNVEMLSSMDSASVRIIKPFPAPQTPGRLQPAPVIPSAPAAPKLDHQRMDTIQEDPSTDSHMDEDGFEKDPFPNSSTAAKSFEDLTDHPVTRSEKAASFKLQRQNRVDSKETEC
ADAM10 inh: ADAM10 inhibition, QFRET primary screen. O14672. recombinant ADAM10, EDANS/DABCYL FRET peptide cleavage, 3 h. inhibition, % at 7 µM. actives 0.62% (n = 370,000);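 active means inhibition above a per-campaign cutoff equal to the mean of compounds falling between control-based bounds plus 3 SD, cut at about 20% in these data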;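 further: 0% = DMSO wells while the 100% control is not disclosed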
AHR act: human AHR activation. AHR-responsive luciferase reporter cells, luminescence. activation, % at 5 µM. actives 2.5% (n = 320,000); in the data active means activation above about 47%;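 further: 0% = vehicle wells and 100% = reference agonist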
KLK7 zymogen act: proKLK7 (human) activation, primary screen; P49862; purified proKLK7, EDANS-DABCYL substrate fluorescence; 100% is mature enzyme control, 0% vehicle; activation, % at 7 µM; actives 0.9% (n = 370,000);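 active means activation above the mean of all tested compounds plus 3 SD, computed per campaign excluding outliers beyond control limits, cut at about 13% in these data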
proKLK7 act conf: proKLK7 activation, confirmation; shares compounds with KLK7 zymogen act; purified proKLK7, EDANS-DABCYL substrate fluorescence; scaled: vehicle 0, mature enzyme 100; activation, % at 7 µM; actives 68% (n = 3,200); AID 686949;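 active means activation, as change over the incubation, above the mean of all tested compounds plus 3 SD, cut at about 13% in these data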
EDANS interfere: counter-screen for kallikrein-7 activators: EDANS-DABCYL optical interference. shares compounds with KLK7 zymogen act. EDANS-DABCYL substrate fluorescence interference, no enzyme, 4 h; solvent 0%, active enzyme control 100%. activation, % at 7 µM. actives 80% (n = 3,200). AID 686952;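 active means activation above the all-compound mean plus 3 SD, ignoring values outside control-based bounds, cut at about 4.8% in these data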;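 further: value is the 4 h activation minus the activation read at time zero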
* = called active by the depositor; i = inactive; . = not tested or not shown. Compounds with a hit are over-represented: about 7% of the library has one in this group of screens.

SMILES	GRIN3A LBD mod	rCAG RNA binder	ADAM17 inh	ADAM10 inh	AHR act	KLK7 zymogen act	proKLK7 act conf	EDANS interfere
COc1cc2c(cc1OC)CN(C(=O)CN1CCN(S(=O)(=O)c3ccccc3Br)CC1)CC2	-1	-1	-57	-190	2	30*	1	0
COC(=O)COc1ccc(-c2ccccc2)cc1C=O	0	-1	-32	-109	-1	14*	-12	-16
COc1ccc(C2CC(c3cccs3)=Nc3ccccc3S2)cc1 (centres undefined)	1	0	-66	-201	24	40*	5	3
O=C(Oc1cc2oc(=O)c3c(c2cc1Cl)CCCC3)c1ccco1	-1	1	i	i	1	55*	397*	406*
CCCC(=O)N1CCC1(C)C(=O)Nc1ccc2nccnc2c1 (centres undefined)	.	1	-194	i	.	13*	8	8.5*
O=C(COC(=O)c1cc(Br)ccc1O)NNC(=O)c1ccc([N+](=O)[O-])cc1	6	12	-5	-6	0	26*	40*	38*
O=c1nc2ccc(Cl)cn2c2ccc(S(=O)(=O)N3CCOCC3)cc12	-1	12	-496	i	-3	20*	70*	78*
O=C(O)c1ccc2c(c1)C1C=CCC1C(c1cc3c(cc1Br)OCO3)N2 (centres undefined)	-3	34	2	-3	3	0	.	.
CC1CCC2(CC1)CCN(CCCOC(=O)Nc1cccc(F)c1)C2=O (centres undefined)	.	-3	2	2	.	0	.	.
CN(C)c1ccc(-c2nc3ncc(Cl)cc3[nH]2)cc1	.	5	i	i	.	17*	-3	12*
Cc1ccc(-c2cc(C(=O)N3CC(C)OC(C)C3)c3ccccc3n2)o1 (centres undefined)	0	-2	i	i	5	46*	65*	66*
COc1ccccc1C(=O)NCC(=O)N/N=C/c1ccc([N+](=O)[O-])cc1	0	0	1	-2	-4	0	.	.
O=S1(=O)c2ccc(N3CCC[C@H]3CO)cc2OCCCN1C1CC1	.	4	-4	-4	.	-1	.	.
Cc1ccccc1CS(=O)(=O)Cc1ccc(C(=O)NC2CCCCC2)o1	-1	-3	-1	0	2	0	.	.
CCc1cc2c(=O)c(-c3nc4ccccc4n3C)coc2c(CN2CCCCC2C)c1O (centres undefined)	2	2	-49	-127	.	16*	8	15*
Cc1ccc(S(=O)(=O)NCCc2ccncc2)cc1C	1	-1	1	5	7	0	.	.
COc1cc(C#Cc2c(-c3cncn3C)n(C)c3ccc(-c4cc(OC)c(OC)c(OC)c4)cc23)cc(OC)c1	-7	20	-136	-347	40	-35	.	.
O=C(N/N=C/c1cccc([N+](=O)[O-])c1)c1ccc2nc[nH]c2c1	6	3	-3	1	4	0	.	.
O=c1[nH]c(CSc2nc3ccccc3[nH]2)nc2c1cnn2-c1ccccc1	-11	13	-1	1	1	0	.	.
COC(=O)CCN(Cc1ccc(OC)cc1OC)S(=O)(=O)c1ccccc1Br	.	4	4	9	.	1	.	.
Cc1ccccc1C(=O)n1ccc2ccc(-c3ccc4ccn(Cc5ccc(C#N)cc5)c4c3)cc21	.	12	-12	-41	.	-5	.	.
COc1ccccc1C1C2=C(CC(C)(C)CC2=O)N(CC(=O)O)C2=C1C(=O)CC(C)(C)C2	-1	-3	-269	i	3	21*	30*	34*
O=C1Nc2ccccc2O/C1=C\c1c(F)cccc1Cl	3	4	-317	i	49*	17*	-69	-54
C=CCN1[C@@H](Cc2ccccc2)COc2cccc(F)c2S1(=O)=O	.	1	2	4	.	0	.	.
Cc1ccc(/C=C/C(=O)Nc2nccs2)o1	7	5	-6	-15	29	1	.	.
SMILES	GRIN3A LBD mod	rCAG RNA binder	ADAM17 inh	ADAM10 inh	AHR act	KLK7 zymogen act	proKLK7 act conf	EDANS interfere
CCN(CC)Cc1c(O)ccc2c(=O)c(-c3ccccc3Cl)coc12	0	2	-489	i	-2	40*	67*	62*
COc1ccc(NC(=O)N(C)[C@H]2C[C@H]3c4[nH]c5ccccc5c4CCN3C(=O)[C@H]2CO)cc1	.	4	-234	i	.	24*	3	3
COc1cc(C2Nc3ccc4ccccc4c3C3=C2C(=O)CC(C)(C)C3)ccc1OCC(=O)O (centres undefined)	2	25	i	i	5	16*	-60	-54
CCN(CC)Cc1c(O)ccc2c(=O)c(-c3ccccc3OC)coc12	-1	4	i	i	2	85*	51*	74*
Nc1cc(-c2ccc(Br)cc2)nn1S(=O)(=O)c1cccc2nsnc12	0	9	6	1	38	0	.	.
COc1ccc(CN2C(=O)[C@]3(NCCc4c3[nH]c3ccc(OC)cc43)c3cc(Br)ccc32)cc1	.	14	2	15	.	0	.	.
O=C(Oc1ccc2ccccc2c1)c1ccco1	1	-2	0	-6	7	1	.	.
COc1ccc(-n2ccc(=O)c(C(=O)Nc3ccc(S(=O)(=O)Nc4nccs4)cc3)n2)cc1	-4	18	-1	-13	2	2	.	.
CC(=O)c1ccc(NS(=O)(=O)c2ccc([N+](=O)[O-])cc2)cc1	-3	2	7	7	.	-1	.	.
Cc1ccc(S(=O)(=O)N2[C@H](CC(=O)Oc3ccccc3)OC[C@@H]2C(C)C)cc1	.	0	4	8	.	1	.	.
COC(=O)[C@]12C[C@H](CC(=O)NCC34CC5CC(CC(C5)C3)C4)C(=O)N(Cc3cccc4ccccc34)C1=C[C@H](C(C)C)O[C@@H]2C1CC1	.	9	-3	-10	.	0	.	.
N#CC1=C(SCC(=O)c2cc3ccccc3oc2=O)NC(=O)C(C#N)C12CCCC2 (centres undefined)	6	35	-42	-155	12	27*	55*	54*
O=C(Nc1ccccc1C(=O)N/N=C/c1ccc(F)cc1)c1ccccc1Br	1	8	-4	4	4	0	.	.
CC(C)C[C@@H](COCc1ccc(C(F)(F)F)cc1)N1CCN(C(=O)c2ccc(C(F)(F)F)cc2)CCC1=O	.	1	7	16	.	-1	.	.
CC(=O)Oc1c(-c2ccco2)oc2ccccc2c1=O	0	10	-69	-190	0	14*	21*	19*
CCOC(=O)N1CCC(NC(=O)c2ccc3c(c2)N(CC)CCS3)CC1	5	2	-376	i	6	27*	7	5.2*
CN(C)Cc1c(O)ccc2cc(-c3nc4ccccc4n3C)c(=O)oc12	-1	-2	i	i	2	78*	67*	77*
CCC[C@@H](NS(=O)(=O)c1ccc(C)cc1)C(=O)Oc1ccc2c3c(c(=O)oc2c1)CCC3	-4	3	i	i	-5	42*	631*	536*
